Measured values taken from PubChem BioAssay (Tox21).
“And” between values parts separate entries of the source, which are not always exact repeats. Equal values may be shown once. A structure can be active in one record and inactive in another. The source made the active and inactive calls. A call without a number means that no potency is given here. Unless noted, calls follow the shape of the full dose curve.

What was measured:
[1] = qHTS assay to identify small molecule antagonists of the thyroid receptor (TR) signaling pathway - cell viability counter screen (AID 743064; active = well fitted curve in the direction sought with a large enough effect in the repeat runs; inconclusive = weak or mixed curves; inactive = no such curve, though single readings can be large; an effect the other way counts as inactive or inconclusive; also: nearly all actives have a fitted effect of over 50% in size; also: potency is read from the fitted curve at half-maximal effect)
Summary of the method: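 In rat pituitary GH3.TRE-Luc reporter cells co-exposed to compound and 1 nM T3 for 23.5 h, cytotoxicity was assessed with CellTiter-Fluor in the same wells, read by fluorescence.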

[2] = target: Estrogen receptor (Homo sapiens) (UniProt P03372); experiment: qHTS assay to identify small molecule antagonists of the estrogen receptor alpha (ER-alpha) signaling pathway (AID 743069; active = well fitted curve in the direction sought with a large enough effect in the signal ratio in the repeat runs, not every such curve was filed as active; inconclusive = weak or mixed curves, or effect the other way; inactive = no such curve, though single readings can be large or run the other way; the % refers to the signal ratio; also: potency is read from the fitted curve at half-maximal effect)
Summary of the method: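 ER-alpha-UAS-bla GripTite HEK293 line; 2% charcoal-stripped FBS overnight; plated, 4 hr 37C/5% CO2; cpd in DMSO + 17beta-estradiol, 18 hr 37C; LiveBLAzer B/G FRET substrate 2 hr RT; fluorescence intensity.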

[3] = qHTS assay to identify small molecule antagonists of the estrogen receptor alpha (ER-alpha) signaling pathway - cell viability counter screen (AID 743074);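 also: HEK293 cells carrying ER-alpha-UAS-bla reporter stimulated with 17beta-estradiol; nearly all actives have a fitted effect of over 45% in size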; also: potency is read from the fitted curve at half-maximal effect
[4] = target: Estrogen receptor (Homo sapiens) (UniProt P03372); experiment: qHTS assay to identify small molecule agonists of the estrogen receptor alpha (ER-alpha) signaling pathway (AID 743075);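 also: HEK293 GripTite cells with ER-alpha and UAS-driven beta-lactamase reporter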; also: potency is read from the fitted curve at half-maximal effect
[5] = target: Estrogen receptor (Homo sapiens) (UniProt P03372); experiment: qHTS assay to identify small molecule agonists of the estrogen receptor alpha (ER-alpha) signaling pathway using the BG1 cell line (AID 743079; active = well fitted curve in the direction sought with a large enough effect in the repeat runs; inconclusive = weak or mixed curves; inactive = no such curve, though single readings can be large; an effect the other way counts as inactive or inconclusive; also: nearly all actives have a fitted effect of over 20% in size; also: potency is read from the fitted curve at half-maximal effect); conditions: BG1Luc4E2 cells, ERE-luciferase agonist, 22 h; activation: at 70.3 µM (top of the series)
[6] = qHTS assay to identify small molecule antagonists of the estrogen receptor alpha (ER-alpha) signaling pathway using the BG1 cell line (AID 743080);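 also: BG1 cells stimulated with 17beta-estradiol alongside compound; nearly all actives have a fitted effect of over 25% in size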; also: potency is read from the fitted curve at half-maximal effect
Summary of the method: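 Luciferase inhibition measured with ONE-Glo after 30 min at RT in BG1Luc4E2 cells given test compounds and 17beta-estradiol for 21.5 h at 37 C; CellTiter-Fluor viability read in the same wells beforehand.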

[7] = qHTS assay to identify small molecule antagonists of the estrogen receptor alpha (ER-alpha) signaling pathway using the BG1 cell line - cell viability counter screen (AID 743081; active = well fitted curve in the direction sought with a large enough effect in the repeat runs; inconclusive = weak or mixed curves; inactive = no such curve, though single readings can be large; an effect the other way counts as inactive or inconclusive;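 also: compound given together with 17beta-estradiol as the ER stimulus; nearly all actives have a fitted effect of over 45% in size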; also: potency is read from the fitted curve at half-maximal effect)
Aromatase (Homo sapiens) = Aromatase (Homo sapiens) (UniProt P11511); experiment: qHTS assay to identify aromatase inhibitors (AID 743083; active = well fitted curve in the direction sought with a large enough effect in the repeat runs; inconclusive = weak or mixed curves; inactive = no such curve, though single readings can be large; an effect the other way counts as inactive or inconclusive; also: nearly all actives have a fitted effect of over 55% in size; also: potency is read from the fitted curve at half-maximal effect)
[8] = qHTS assay to identify small molecule antagonists of the thyroid receptor (TR) signaling pathway (AID 743065; active = well fitted curve in the direction sought with a large enough effect in the repeat runs; inconclusive = weak or mixed curves; inactive = no such curve, though single readings can be large; an effect the other way counts as inactive or inconclusive; also: nearly all actives have a fitted effect of over 55% in size; also: potency is read from the fitted curve at half-maximal effect)
Summary of the method: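 Antagonism measured as loss of luciferase signal in GH3 cells stably carrying a TRE-luciferase reporter, co-treated with compound and T3 (1 nM final) for 23.5 h at 37 C. Viability was read in the same well by CellTiter-Fluor.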

[9] = system: thyroid hormone receptor (rat, GH3 cells); experiment: qHTS assay to identify small molecule agonists of the thyroid receptor (TR) signaling pathway (AID 743066)

Aromatase (Homo sapiens), sequence (P11511 whole entry, looked up): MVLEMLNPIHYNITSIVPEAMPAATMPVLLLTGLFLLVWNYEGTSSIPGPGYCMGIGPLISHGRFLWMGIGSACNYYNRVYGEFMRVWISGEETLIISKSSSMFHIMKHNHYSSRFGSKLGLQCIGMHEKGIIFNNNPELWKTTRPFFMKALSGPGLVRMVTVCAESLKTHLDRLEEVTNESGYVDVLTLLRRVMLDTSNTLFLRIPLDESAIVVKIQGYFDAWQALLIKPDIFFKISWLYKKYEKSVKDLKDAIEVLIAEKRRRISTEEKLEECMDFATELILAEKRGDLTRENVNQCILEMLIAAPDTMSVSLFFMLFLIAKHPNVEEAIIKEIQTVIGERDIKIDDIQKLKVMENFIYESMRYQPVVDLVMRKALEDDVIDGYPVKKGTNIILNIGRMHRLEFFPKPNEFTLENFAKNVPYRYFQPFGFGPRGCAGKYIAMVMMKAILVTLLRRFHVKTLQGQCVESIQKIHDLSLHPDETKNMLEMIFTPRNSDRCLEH
Estrogen receptor (Homo sapiens), sequence (P03372 whole entry, looked up): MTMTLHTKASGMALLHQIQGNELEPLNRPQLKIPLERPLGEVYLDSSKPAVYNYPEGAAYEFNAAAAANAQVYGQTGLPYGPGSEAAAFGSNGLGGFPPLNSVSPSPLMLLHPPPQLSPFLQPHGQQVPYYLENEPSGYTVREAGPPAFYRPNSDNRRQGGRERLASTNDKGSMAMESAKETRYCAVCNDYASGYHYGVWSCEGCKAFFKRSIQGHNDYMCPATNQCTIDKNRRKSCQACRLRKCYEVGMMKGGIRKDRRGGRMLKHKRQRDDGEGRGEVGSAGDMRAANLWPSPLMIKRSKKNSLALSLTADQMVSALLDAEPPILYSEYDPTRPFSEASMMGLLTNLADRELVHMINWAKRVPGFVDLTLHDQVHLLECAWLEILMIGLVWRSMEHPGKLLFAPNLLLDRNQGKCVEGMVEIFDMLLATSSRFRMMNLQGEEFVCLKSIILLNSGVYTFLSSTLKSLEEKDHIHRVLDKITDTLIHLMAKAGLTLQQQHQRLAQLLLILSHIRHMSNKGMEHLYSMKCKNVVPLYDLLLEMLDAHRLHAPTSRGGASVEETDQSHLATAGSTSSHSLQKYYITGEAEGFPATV

Row | SMILES | Potency [1] | Potency [2] | Potency [3] | Potency [4] | Potency [5] | Potency [6] | Potency [7] | Potency (Aromatase (Homo sapiens)) | Potency [8] | outcome [9] | activation [5]
1 | O=C1c2ccccc2C(=O)C1c1ccc(Br)cc1 | inactive | inactive | inactive | inactive | inactive | inactive | inactive | inactive | – | – | –
2 | C/C=C\C/C=C/CCCCCCCCOC(C)=O | – | inactive | inactive | inactive | inactive | inactive | inactive | inactive | 68.6 µM (active) | inactive | –
3 | CCCCC(CC)COP(=O)(O)O (stereo not drawn) | inactive | 39.6 µM [inconclusive] (active) | inactive | inactive | inactive | inactive | inactive | inactive | – | inactive | –
4 | CC(C)C(O)(c1ccc(OC(F)(F)F)cc1)c1cncnc1 (stereo not drawn) | inactive | – | inactive | – | – | – | inactive | inactive | – | inactive | –
5 | FC(F)(F)c1ccccc1Cl | – | inactive | inactive | inactive | inactive | inactive | inactive | inactive | inactive | inactive | –
6 | CCCCCC#CC(=O)OC | – | inactive | inactive | inactive | inactive | inactive | inactive | inactive | inactive | inactive | –
7 | CCOC(=O)c1ccc(I)cc1 | – | inactive | inactive | inactive | inactive | inactive | inactive | inactive | inactive | inactive | –
8 | CC(=O)[C@H]1[C@H](C#N)C[C@H]2[C@@H]3CC=C4C[C@@H](O)CC[C@]4(C)[C@H]3CC[C@@]21C | inactive | – | inactive | inactive | – | inactive | inactive | inactive | – | inactive | –
9 | O=C(O)c1ccc(OCCCOc2ccc(C(=O)O)cc2)cc1 | inactive | – | inactive | – | – | – | inactive | inactive | – | – | –
10 | CCC(=O)OC | inactive | – | inactive | inactive | inactive | inactive | inactive | inactive | – | – | –
11 | O=C(CCc1ccc(O)cc1)c1c(O)cc(O)cc1O | 55.7 µM (active) | – | – | 14.1 µM [inconclusive] (active) | 4.96 µM (active) | inactive | inactive | – | – | inactive | –
12 | C=C(C)[C@@H]1CCC2=CCC[C@@H](C)[C@]2(C)C1 | inactive | – | inactive | inactive | – | inactive | inactive | – | – | inactive | –
13 | COc1ccccc1N1CCN(CC(O)COc2cccc3ccccc23)CC1 (stereo not drawn) | 26.6 µM (active) | – | inactive | – | – | – | inactive | inactive | – | inactive | –
14 | CC(CN(C)C)C(C)(O)Cc1ccc(Cl)cc1 (stereo not drawn) | – | inactive | inactive | inactive | inactive | inactive | – | inactive | inactive | inactive | –
15 | Cc1ccc(Cl)c(Nc2ccccc2C(=O)O)c1Cl | inactive | – | – | inactive | inactive | inactive | inactive | inactive | – | inactive | –
16 | C=C/C(C)=C/C/C=C(\C)CCC=C(C)C | – | – | inactive | inactive | inactive | inactive | inactive | inactive | – | inactive | –
17 | CN1CCCN=C1COC(=O)C(O)(c1ccccc1)C1CCCCC1 (stereo not drawn) | – | inactive | – | inactive | inactive | inactive | inactive | inactive | – | inactive | –
18 | CCc1ccccc1 | – | inactive | inactive | inactive | inactive | inactive | inactive | inactive | – | – | –
19 | C[C@]12CC[C@@H]3c4ccc(O)cc4CC[C@H]3[C@@H]1CC[C@@H]2OC(=O)CCC1CCCC1 | – | – | inactive | 1.2 nM [inconclusive] (active) and 0.5 nM [inconclusive] (active) | – | inactive | inactive | inactive and 61.1 µM (active) | – | inactive | 60.2% (active) and 48.5% (active) and 30.3% (active)
20 | O=C=Nc1ccc(Cl)c(Cl)c1 | – | – | inactive | inactive | inactive | inactive | inactive | inactive | inactive | inactive | –
21 | C=CCc1ccccc1OCC(O)CNC(C)C (stereo not drawn) | – | – | inactive | – | – | – | inactive | inactive | – | inactive | –
22 | OC(CCN1CCCC1)(c1ccccc1)C1CCCCC1 (stereo not drawn) | – | – | inactive | – | – | – | inactive | inactive | – | inactive | –
23 | CN1C(=O)c2ccccc2C1=O | – | – | – | – | – | – | – | inactive | inactive | inactive | –
24 | O=C1C(=O)c2ccccc2C(O)=C1C1CCC(c2ccc(Cl)cc2)CC1 (stereo not drawn) | – | – | 2.04 µM (active) | inactive | inactive | – | inactive | inactive | – | inactive | –
25 | CCCCC(CC)CN (stereo not drawn) | – | inactive | – | inactive | inactive | inactive | inactive | – | – | inactive | –
26 | O=C1c2ccccc2C(=O)N1CCc1noc(-c2ccc(CN3CCCCCC3)s2)n1 | – | – | – | inactive | – | 49.9 µM (active) | inactive | – | – | inactive | –
27 | C[C@H]1c2cccc(O)c2C(O)=C2C(=O)[C@]3(O)C(O)=C(C(N)=O)C(=O)[C@@H](N(C)C)[C@@H]3[C@@H](O)[C@@H]21 | – | – | inactive | inactive | inactive | inactive | inactive | inactive | inactive | inactive | –

Row | SMILES | Potency [1] | Potency [2] | Potency [3] | Potency [4] | Potency [5] | Potency [6] | Potency [7] | Potency (Aromatase (Homo sapiens)) | Potency [8] | outcome [9] | activation [5]
28 | CC(=O)OCCN(CCOC(C)=O)c1ccc(N=Nc2ccc([N+](=O)[O-])cc2C#N)cc1 | – | – | inactive | – | – | – | – | – | 61.1 µM (active) | inactive | –
29 | O=c1c(O)c(-c2ccc(O)cc2)oc2cc(O)cc(O)c12 | – | – | inactive | – | – | – | inactive | – | – | inactive | –
30 | Oc1cccc(O)c1O | – | – | inactive | 21.3 µM [inconclusive] (active) and 54.5 µM [inconclusive] (active) | 5.96 µM (active) | inactive | inactive | inactive | inactive | inactive | –
31 | CCOC(=O)[C@H](CCc1ccccc1)N[C@@H](C)C(=O)N(CC(=O)O)C1Cc2ccccc2C1 | – | inactive | – | inactive | inactive | inactive | inactive | inactive | inactive | inactive | –
32 | CC(C)=CC(=O)C=C(C)C | – | – | inactive | inactive | inactive | inactive | inactive | inactive | inactive | inactive | –
33 | CN1CC(=O)N2[C@H](c3ccc4c(c3)OCO4)c3[nH]c4ccccc4c3C[C@@H]2C1=O | – | inactive | – | inactive | inactive | – | inactive | inactive | inactive | inactive | –
34 | COc1ccccc1N1CCN(CCCCNC(=O)c2ccc(-c3ccc(C(C)=O)cc3)cc2)CC1 | – | inactive | inactive | inactive | inactive | – | – | inactive | – | inactive | –
35 | C/C=C(/C(=C/C)c1ccc(O)cc1)c1ccc(O)cc1 | – | – | inactive | 0.0006 µM [inconclusive] (active) | 0.0003 µM (active) | inactive | inactive | inactive | – | inactive | –
36 | Cc1[nH]cnc1CN1CCc2c(c3ccccc3n2C)C1=O | – | – | inactive | – | – | – | inactive | inactive | – | – | –
37 | CCOc1cccc(-n2cc(C(=O)N3CCN(c4cc(C(=O)O)c5ccccc5c4)CC3)nc2-c2ccc(C)cc2)c1 | – | – | – | – | – | – | inactive | inactive | – | inactive | –
38 | CC(=O)OCC(=O)NCCCOc1cccc(CN2CCCCC2)c1 | – | – | inactive | – | – | – | inactive | inactive | – | – | –
39 | CCCCOc1ccc(OCCCN2CCOCC2)cc1 | – | inactive | inactive | inactive | inactive | inactive | inactive | inactive | – | inactive | –
40 | C=CC(=O)OCC1CC2CC1C1CCC(COC(=O)C=C)C21 (stereo not drawn) | – | – | – | – | – | – | inactive | inactive | 61.1 µM (active) | inactive | –
41 | Nc1nc2ccc([N+](=O)[O-])cc2s1 | – | – | – | – | – | – | – | inactive | 48.6 µM (active) | inactive | –
42 | CN(C)CCN1C(=O)c2ccccc2N(C)c2ccccc21 | – | inactive | inactive | inactive | inactive | inactive | inactive | inactive | – | inactive | –
43 | c1ccc2sc(SN(C3CCCCC3)C3CCCCC3)nc2c1 | – | – | inactive | inactive | inactive | inactive | inactive | inactive | 21.4 µM (active) | inactive | –
44 | CN(C(=O)CN(CCO)CC(=O)N(C)C(C)(C)Cc1ccccc1)C(C)(C)Cc1ccccc1 | – | – | inactive | – | – | – | inactive | – | – | inactive | –
45 | CC(C)COCC(CN(Cc1ccccc1)c1ccccc1)N1CCCC1 (stereo not drawn) | – | – | inactive | inactive | inactive | inactive | inactive | – | 10.6 µM (active) | – | –
46 | O=C(O)c1cccc(-c2noc(-c3ccccc3F)n2)c1 | – | – | – | – | – | – | inactive | inactive | 10.6 µM (active) | inactive | –
47 | CC(=O)Nc1cc(S(=O)(=O)O)cc2cc(S(=O)(=O)O)c(N=Nc3ccccc3)c(O)c12 | – | – | inactive | inactive | – | – | 8.63 µM (active) | inactive | inactive | inactive | –
48 | COc1cc(C(=O)NC2CCN(C)CC2)ccc1Nc1ncc2c(n1)N(C1CCCC1)CC(F)(F)C(=O)N2C | – | – | 40 µM (active) | inactive | – | 0.25 µM (active) | – | – | 0.0628 µM (active) | – | –
49 | O=C(O)CCc1nc(-c2ccccc2)c(-c2ccccc2)o1 | – | inactive | inactive | inactive | – | inactive | inactive | inactive | – | inactive | –
50 | O=C(CCCN1CC=C(n2c(=O)[nH]c3ccccc32)CC1)c1ccc(F)cc1 | – | inactive | inactive | inactive | inactive | inactive | inactive | inactive | – | inactive | –
51 | OC[C@H]1O[C@@H](n2cnc3c(=S)nc[nH]c32)[C@H](O)[C@@H]1O | – | – | – | inactive | inactive | – | inactive | inactive | 23.7 µM (active) | inactive | –
52 | CCOC(=O)/C=C/C(=O)OCC | – | inactive | inactive | inactive | inactive | inactive | inactive | inactive | – | – | –
53 | Cc1cc(O)ccc1O | – | – | inactive | – | – | – | inactive | – | – | inactive | –
